Experimental data: PubChem BioAssay AID1159580 (chemical genetic matrix, 2015)
The whole screen tested about 5,500 compounds, of which about 2,000 (36%) were called active. Roughly 18% stayed inconclusive and do not appear here. Rule as the data show it: active = normalized growth mostly below about 0.91 (no sharp cut-off); inconclusive = no clear call, values can overlap the other calls; inactive = mostly above about 0.92. This is one part of the list.

Assay: chemical genetic growth profiling, strain panel (AID 1159580);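 also: tested at 20 µM; growth read once vehicle control cultures reached saturation at 30 °C; 1 = growth at the plate median or of vehicle wells; lower values mean less growth of the strain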
Settings: growth OD

Measured: normalized growth

Cn1c(=O)c2c(ncn2CCCl)n(C)c1=O
inactive: S. cerevisiae deletion strains, locus YAL013W, strain DEP1, stronger effect = lower value 1 | S. cerevisiae deletion strains, locus YBR021W, strain FUR4, stronger effect = lower value 0.995 | S. cerevisiae deletion strains, locus YBR229C, strain ROT2, stronger effect = lower value 0.997 | S. cerevisiae deletion strains, locus YCL029C, strain bik1, stronger effect = lower value 1.03 | S. cerevisiae deletion strains, locus YDL035C, strain GPR1, stronger effect = lower value 1 | S. cerevisiae deletion strains, locus YDL074C, strain BRE1, stronger effect = lower value 0.999 | S. cerevisiae deletion strains, locus YDL101C, strain DUN1, stronger effect = lower value 1.01 | S. cerevisiae deletion strains, locus YDL134C, strain PPH21, stronger effect = lower value 1 | S. cerevisiae deletion strains, locus YDL185W, strain tfp1, stronger effect = lower value 1.01 | S. cerevisiae deletion strains, locus YDL192W, strain arf1, stronger effect = lower value 1.02 | S. cerevisiae deletion strains, locus YDR101C, strain arx1, stronger effect = lower value 0.995 | S. cerevisiae deletion strains, locus YDR150W, strain NUM1, stronger effect = lower value 0.998 | S. cerevisiae deletion strains, locus YDR162C, strain NBP2, stronger effect = lower value 1 | S. cerevisiae deletion strains, locus YDR318W, strain mcm21, stronger effect = lower value 1.02 | S. cerevisiae deletion strains, locus YDR388W, stronger effect = lower value 1.01 | S. cerevisiae deletion strains, locus YDR502C, strain sam2, stronger effect = lower value 1.02 | S. cerevisiae deletion strains, locus YEL061C, strain CIN8, stronger effect = lower value 0.998 | S. cerevisiae deletion strains, locus YER110C, stronger effect = lower value 1.02 | S. cerevisiae deletion strains, locus YER155C, strain BEM2, stronger effect = lower value 0.997 | S. cerevisiae deletion strains, locus YER167W, strain BCK2, stronger effect = lower value 1.01 | S. cerevisiae deletion strains, locus YGL078C, strain dbp3, stronger effect = lower value 1.02 | S. cerevisiae deletion strains, locus YGL086W, strain mad1, stronger effect = lower value 1.01 | S. cerevisiae deletion strains, locus YGL248W, strain PDE1, stronger effect = lower value 1 | S. cerevisiae deletion strains, locus YGR078C, strain PAC10, stronger effect = lower value 0.975 | S. cerevisiae deletion strains, locus YGR135W, strain pre9, stronger effect = lower value 0.995 | S. cerevisiae deletion strains, locus YGR229C, strain SMI1, stronger effect = lower value 0.987 | S. cerevisiae deletion strains, locus YGR252W, strain gcn5, stronger effect = lower value 1.03 | S. cerevisiae deletion strains, locus YHR030C, strain SLT2, stronger effect = lower value 1 | S. cerevisiae deletion strains, locus YHR079C, strain IRE1 (second series), stronger effect = lower value 1.02 | S. cerevisiae deletion strains, locus YHR094C, strain hxt1, stronger effect = lower value 1.01 | S. cerevisiae deletion strains, locus YHR129C, strain ARP1, stronger effect = lower value 1 | S. cerevisiae deletion strains, locus YHR200W, strain rpn10, stronger effect = lower value 1.03 | S. cerevisiae deletion strains, locus YIL066C, strain RNR3, stronger effect = lower value 1.02 | S. cerevisiae deletion strains, locus YIL073C, strain SPO22, stronger effect = lower value 1.08 | S. cerevisiae deletion strains, locus YIL125W, strain kgd1, stronger effect = lower value 1.02 | S. cerevisiae deletion strains, locus YIR030C, strain dcg1, stronger effect = lower value 1.03 | S. cerevisiae deletion strains, locus YJL095W, strain BCK1, stronger effect = lower value 0.992 | S. cerevisiae deletion strains, locus YJL134W, strain LCB3, stronger effect = lower value 1.01 | S. cerevisiae deletion strains, locus YJL168C, strain set2, stronger effect = lower value 1.02 | S. cerevisiae deletion strains, locus YJL187C, strain SWE1 (second series), stronger effect = lower value 1 | S. cerevisiae deletion strains, locus YJR043C, strain POL32, stronger effect = lower value 0.998 | S. cerevisiae deletion strains, locus YJR075W, strain HOC1, stronger effect = lower value 0.987 | S. cerevisiae deletion strains, locus YKL009W, strain mrt4, stronger effect = lower value 1.03 | S. cerevisiae deletion strains, locus YKL068W, stronger effect = lower value 1.02 | S. cerevisiae deletion strains, locus YKL085W, strain MDH1 (second series), stronger effect = lower value 1.01 | S. cerevisiae deletion strains, locus YKL085W, strain MDH1, stronger effect = lower value 1.01 | S. cerevisiae deletion strains, locus YKL190W, strain CNB1, stronger effect = lower value 1 | S. cerevisiae deletion strains, locus YKR001C, strain vps1, stronger effect = lower value 1.01 | S. cerevisiae deletion strains, locus YLR039C, strain RIC1, stronger effect = lower value 1.04 | S. cerevisiae deletion strains, locus YLR058C, strain SHM2, stronger effect = lower value 1.01 | S. cerevisiae deletion strains, locus YLR102C, strain apc9, stronger effect = lower value 1.03 | S. cerevisiae deletion strains, locus YLR262C, strain YPT6, stronger effect = lower value 1.05 | S. cerevisiae deletion strains, locus YLR268W, strain sec22, stronger effect = lower value 0.994 | S. cerevisiae deletion strains, locus YLR330W, strain CHS5, stronger effect = lower value 1.01 | S. cerevisiae deletion strains, locus YLR342W, strain FKS1 (second series), stronger effect = lower value 1.01 | S. cerevisiae deletion strains, locus YLR371W, strain rom2, stronger effect = lower value 1.03 | S. cerevisiae deletion strains, locus YLR418C, strain cdc73, stronger effect = lower value 0.992 | S. cerevisiae deletion strains, locus YML016C, strain PPZ1, stronger effect = lower value 1 | S. cerevisiae deletion strains, locus YML032C, strain rad52, stronger effect = lower value 1.03 | S. cerevisiae deletion strains, locus YML124C, strain tub3, stronger effect = lower value 1.02 | S. cerevisiae deletion strains, locus YMR078C, strain ctf18, stronger effect = lower value 1.02 | S. cerevisiae deletion strains, locus YMR223W, strain ubp8, stronger effect = lower value 1.04 | S. cerevisiae deletion strains, locus YMR263W, strain SAP30, stronger effect = lower value 0.995 | S. cerevisiae deletion strains, locus YMR307W, strain GAS1, stronger effect = lower value 0.996 | S. cerevisiae deletion strains, locus YNL067W, strain RPL9B, stronger effect = lower value 1.01 | S. cerevisiae deletion strains, locus YNL128W, strain TEP1, stronger effect = lower value 0.999 | S. cerevisiae deletion strains, locus YNL153C, strain GIM3, stronger effect = lower value 0.988 | S. cerevisiae deletion strains, locus YNL233W, strain BNI4, stronger effect = lower value 0.994 | S. cerevisiae deletion strains, locus YNL250W, strain rad50, stronger effect = lower value 1.04 | S. cerevisiae deletion strains, locus YNL271C, strain bni1, stronger effect = lower value 1.02 | S. cerevisiae deletion strains, locus YNL298W, strain CLA4, stronger effect = lower value 1.03 | S. cerevisiae deletion strains, locus YNL307C, strain MCK1, stronger effect = lower value 1.03 | S. cerevisiae deletion strains, locus YNL322C, strain KRE1, stronger effect = lower value 1 | S. cerevisiae deletion strains, locus YNR052C, strain pop2, stronger effect = lower value 1.04 | S. cerevisiae deletion strains, locus YOL006C, strain TOP1, stronger effect = lower value 1.03 | S. cerevisiae deletion strains, locus YOL012C, strain htz1 0.951 | S. cerevisiae deletion strains, locus YOL147C, strain pex11, stronger effect = lower value 1.01 | S. cerevisiae deletion strains, locus YOR061W, strain CKA2, stronger effect = lower value 1.01 | S. cerevisiae deletion strains, locus YOR069W, strain VPS5, stronger effect = lower value 1 | S. cerevisiae deletion strains, locus YOR136W, strain idh2, stronger effect = lower value 1.02 | S. cerevisiae deletion strains, locus YOR144C, strain elg1, stronger effect = lower value 1.01 | S. cerevisiae deletion strains, locus YOR184W, strain ser1, stronger effect = lower value 1.03 | S. cerevisiae deletion strains, locus YOR316C, strain cot1, stronger effect = lower value 1.02 | S. cerevisiae deletion strains, locus YPL055C, strain LGE1, stronger effect = lower value 0.999 | S. cerevisiae deletion strains, locus YPL241C, strain CIN2, stronger effect = lower value 1 | S. cerevisiae deletion strains, locus YPR119W, strain clb2, stronger effect = lower value 1.01 | S. cerevisiae deletion strains, locus YPR141C, strain kar3, stronger effect = lower value 1.02 | S. cerevisiae deletion strains, locus YPR163C, strain tif3, stronger effect = lower value 1.01 | S. cerevisiae deletion strains, locus YPR167C, strain met16, stronger effect = lower value 1.02 | S. cerevisiae deletion strains, strain wtn01, stronger effect = lower value 0.997 | S. cerevisiae strains, strain wild type, stronger effect = lower value 1
